In PubChem BioAssay AID1220 (Sanford-Burnham Center for Chemical Genomics, 2008):
In all, about 190,000 compounds went through this assay and about 1,300 (0.68%) were called active. What follows is part of a selection rich in actives, with near analogues and random picks from the rest. Values without a mark were called inactive. No stated cut-off is given here; in the data, active means inhibition above about 50%; inactive means the rest.

Molecular target: Mannose-6-phosphate isomerase (Homo sapiens) (UniProt P34949)
Assay: human PMI inhibitors, high substrate, primary screen, biochemical, fluorescence intensity, high mannose 6-phosphate (AID 1220)
Settings: recombinant PMI enzyme, coupled fluorescence intensity; at 20 µM; stronger effect = higher value

Chain of Mannose-6-phosphate isomerase (Homo sapiens) (P34949 whole entry, looked up): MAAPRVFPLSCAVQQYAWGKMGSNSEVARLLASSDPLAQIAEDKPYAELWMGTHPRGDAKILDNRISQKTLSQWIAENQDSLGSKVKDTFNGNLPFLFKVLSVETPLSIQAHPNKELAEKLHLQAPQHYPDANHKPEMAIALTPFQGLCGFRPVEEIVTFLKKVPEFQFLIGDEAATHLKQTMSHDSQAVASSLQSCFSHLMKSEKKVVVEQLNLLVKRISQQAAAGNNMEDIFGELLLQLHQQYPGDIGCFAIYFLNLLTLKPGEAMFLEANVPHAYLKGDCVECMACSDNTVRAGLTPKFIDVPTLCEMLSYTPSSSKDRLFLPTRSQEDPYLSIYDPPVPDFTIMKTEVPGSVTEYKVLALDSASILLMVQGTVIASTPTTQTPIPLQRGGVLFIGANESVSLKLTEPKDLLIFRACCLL

SMILES | inhibition
Cc1ccc(/C=C/C(=O)OCC(=O)N2CC(=O)Nc3ccccc32)o1 | 55.2% (active)
COc1ccc(-c2nnc(SC)o2)c(OC)c1 | 2%
O=C1C=C(NCc2ccccc2)c2ccccc2C1=O | 7.9%
O=C(N/N=C\c1ccc([N+](=O)[O-])o1)C1COc2ccccc2O1 (stereo unspecified) | 21.3%
OC(COc1ccc2c(c1)OCO2)CN1CCN(c2ccc(F)cc2)CC1 (stereo unspecified) | -1%
CCOC(=O)N1CCN(C(=O)Nc2ccc3nccnc3c2)CC1 | 55.1% (active)
CCOC(=O)C1=C(CSc2nc(-c3ccccc3)ccc2C#N)OC(N)=C(C#N)C1c1ccc(OC)cc1 (stereo unspecified) | 29.4%
CC(C)OCCCNc1ncc2c(n1)CC(c1ccc(N(C)C)cc1)CC2=O (stereo unspecified) | 22.7%
COc1cc(C=C(c2nc3ccccc3s2)c2nc3ccccc3s2)ccc1O | 34.4%
CCOCCCNC(=S)Nc1cc(OCC)c(NC(=O)c2ccco2)cc1OCC | 44.5%
OCCNC(=S)Nc1ccc(Oc2ccccc2)cc1 | 2.2%
Cc1cccc(N2CCN(C(=S)c3ccc(-c4ccccc4[N+](=O)[O-])o3)CC2)c1 | 57.3% (active)
COc1ccc(C(NC(C)=O)c2c(O)ccc3ccccc23)cc1OC (stereo unspecified) | 8.9%
Cc1cc2n(n1)SC(Nc1cccc3ccccc13)N2 (stereo unspecified) | 54.1% (active)
COc1ccc(Cn2c(N)c(C#N)c3nc4ccccc4nc32)cc1 | 15.1%
N#Cc1ccc(NC(=O)CN2C(=O)NC(Cc3ccccc3)C2=O)cc1 (stereo unspecified) | 3.6%
CCOC(=O)/C(C#N)=C1/C(=O)N(Cc2ccccc2)c2ccccc21 | 66.7% (active)
OCCOCCOc1ccc(-c2nn[nH]n2)cc1 | -12.5%
Cc1cc(S(=O)(=O)N(Cc2ccc(C(C)C)cc2)CC2CCCO2)ccc1-n1cnnn1 (stereo unspecified) | -1%
COC(=O)c1ccccc1NC(=O)c1ccc(-c2cccc(Cl)c2)o1 | 6.9%
CCN(Cc1ccncc1)S(=O)(=O)c1ccc(C(C)=O)cc1 | -13.6%
N#CC1=C(N)Oc2cc3ccccc3cc2C1c1cccs1 (stereo unspecified) | 7.9%
Cc1ccccc1CSc1nc2c(c(=O)[nH]1)CCC2 | 6.8%
CCOc1cc2[nH]c(=S)n(C3CC3)c(=O)c2cc1OCC | 2.9%
Cc1ccc(-c2nnc(SCC(=O)NNC(=O)COc3ccccc3C)n2C)cc1 | 3.3%
CCOc1cc(N2CCOCC2)c(OCC)cc1NC(=O)CN1CCCC(C)C1 (stereo unspecified) | 30.5%

SMILES | inhibition
CCOC(=O)N1CCN(c2cc(N(C)CCO)c([N+](=O)[O-])c3nonc23)CC1 | 55.5% (active)
CCNC(=S)N(Cc1ccco1)Cc1cc2cc3c(cc2[nH]c1=O)OCCO3 | 4.6%
CCCCN1C(=O)Cc2c1nc(N)c1c(N)nc(N(CCC)CCC)c(C#N)c21 | 56% (active)
CCOc1cc(NC(=S)NCCCN2CCOCC2)c(OCC)cc1NC(=O)c1ccccc1C | 47.3%
CCCCOc1ccc(Br)cc1CSC(=N)N | -4.3%
COc1ccc(-c2cc(CNC(=O)CN3CCN(C)CC3)on2)cc1 | 20.4%
Cc1ccc(S(=O)(=O)/N=C2/C=C(Sc3ncn[nH]3)C(=O)c3ccccc32)c(C)c1 | 92.7% (active)
CCOc1cc(NC(=S)Nc2ccccc2)c(OCC)cc1NC(=O)c1ccc(OC)cc1 | 56.8% (active)
CC1=CC(C)(C)N(C(=O)CNC2CCCCC2)c2cc(C)ccc21 | 2.1%
COc1cc(C=Nc2cccc(C)c2)c(O)c([N+](=O)[O-])c1 | 34%
O=C1C=C(Nc2cccc(O)c2)CC(c2ccco2)C1 (stereo unspecified) | 12%
O=C(O)c1cccc(N2C(=O)c3cccc(Oc4ccc(Cl)cc4)c3C2=O)c1 | -8.6%
O=C(CSc1nnc(SCc2ccccc2)s1)N/N=C/C=C\c1ccco1 | -23%
COc1ccccc1N1CCN(c2cnccn2)CC1 | 5.8%
Cc1ccc(-n2ncc(C#N)c2/N=C/N2CCOCC2)cc1 | 14.1%
CC(NC(=O)Cc1ccccc1)c1nc2ccccc2[nH]1 (stereo unspecified) | -7.3%
Cc1ccc(-c2nc3c(c(=O)c4ccccc4n3C)c(=O)n2-c2ccccc2)cc1 | 0.4%
COc1cc(C=C(c2nc3ccccc3s2)c2nc3ccccc3s2)cc(OC)c1O | 54.4% (active)
CC(=O)Nc1ccc(N(C(=O)CNC(=O)c2ccco2)C(C(=O)NCc2ccco2)c2ccccc2F)cc1 (stereo unspecified) | 60.4% (active)
COc1ccc(C(=O)Nc2nc3c(s2)Cc2cc(OC)ccc2-3)cc1 | 26.8%
Cc1cccc(N=C2NN=C(c3c(C)[nH]c4ccccc34)CS2)c1 | -7%
N#CC1=C2SCN(Cc3ccccc3)CN2C(=O)CC1c1ccc2c(c1)OCO2 (stereo unspecified) | 47.4%
O=C(CSc1ccc2nnc(-c3ccccc3)n2n1)NCc1ccc2c(c1)OCO2 | 2.7%
O=[N+]([O-])c1cc(Br)c(O)c(C=Nc2ccc(N3CCOCC3)cc2)c1 | 40.2%
COc1ccc(O)c(C=NCC(C)N=Cc2cc(OC)ccc2O)c1 (stereo unspecified) | 51.9% (active)
Nc1cc(N2CCCC2)c(Cl)cc1[N+](=O)[O-] | 25.9%

SMILES | inhibition
CCN(CC)S(=O)(=O)c1cccc(NC(=O)COC(=O)c2cc(=O)c3ccccc3o2)c1 | 9.7%
CCN(CC)C(=O)C(=O)Nc1ccc(OCc2ccccc2)cc1 | 0.5%
CCN1C(=O)/C(=C/c2ccc(C)o2)N(C)C1=S | 28%
CCOC(=O)c1c(C)oc2c1c(C(c1cccnc1)N1CCN(C)CC1)c(O)c1ccccc12 (stereo unspecified) | 28.8%
C=CCN1C(=O)c2cccc3c(Br)ccc(c23)C1=O | 4.2%
Cn1cccc1C(=O)C(=O)Nc1ccc(Cl)cc1 | -0.1%
O=C(CSCc1ccccc1)N/N=C/c1ccc(OCC(=O)N2CCCCC2)cc1 | 2%
CC1(C)CC(NCCN2CCN(C3=CC(=C(C#N)C#N)CC(C)(C)C3)CC2)=CC(=C(C#N)C#N)C1 | 12.4%
CN(C)S(=O)(=O)c1cccc2c1C(=O)c1ccccc1C2=O | 21%
CC(=O)N1CCC(=NNS(=O)(=O)c2ccc(C)c([N+](=O)[O-])c2)CC1 | -31.5%
CCN(CC)S(=O)(=O)c1ccc(N2C(=O)Nc3ccccc3N2O)cc1 | -8.2%
N#CC1=C2SCN(Cc3ccco3)CN2C(=O)CC1c1ccc(Cl)cc1 (stereo unspecified) | 53.5% (active)
Cc1nnc(SCc2nnc(-c3cccs3)o2)n1Cc1ccccc1 | -7.3%
O=C1CC(=O)N(CCNc2ncc(C(F)(F)F)cc2Cl)C(=O)N1 | 2.4%
COc1ccc(Br)cc1C1CC(=O)N2CN(C)CSC2=C1C#N (stereo unspecified) | 51.8% (active)
O=C(O)c1ccccc1/C=N/Nc1nc(N2CCCCC2)nc(N2CCCCC2)n1 | -0.2%
CCCc1ccc(C#N)c(SC2CC(=O)N(c3ccc(OC)cc3)C2=O)n1 (stereo unspecified) | 40.6%
CN(C)S(=O)(=O)c1cccc(NC(=S)Nc2cc(Cl)cc(Cl)c2)c1 | -6.4%
Oc1ccc2ccccc2c1/C=N/n1cnnc1 | 40.6%
CCOc1cc(N2CCOCC2)c(OCC)cc1NC(=O)CCC1CCCC1 | 17.2%
CCCC(=O)NC(c1cccs1)c1cc(Cl)c2cccnc2c1O (stereo unspecified) | 38.8%
CCOc1cc(N2CCOCC2)c(OCC)cc1NC(=O)CN1CCCC1 | 20.8%
CCOc1cc(/C=C2/C(=O)N(c3ccccc3)N=C2C)ccc1OC(=O)c1cccs1 | 17%
Cc1cc(Cl)ccc1N=c1ssnc1Cl | 13.6%
COc1ccccc1NC(=O)CN1CCN(c2ccccn2)CC1 | -9%
COC(=O)c1c(C)[nH]c(O)c1C=Nc1ccc(C#N)cc1 | 1.7%

SMILES | inhibition
CC(C)(CO)Nc1ccc([N+](=O)[O-])cc1[N+](=O)[O-] | 0.9%
CCn1c(SCC(=O)N/N=C/C=C\c2ccccc2[N+](=O)[O-])nc2ccccc21 | 6.4%
Cc1ccc2c(c1)C(O)(CC(=O)c1ccc(C)s1)C(=O)N2 (stereo unspecified) | 4.5%
COCCNC(=O)Cn1c(=O)n(CCCCCC(=O)NCc2ccc3c(c2)OCO3)c(=O)c2sccc21 | -13.4%
COc1ccc(/C=N/S(=O)(=O)CCc2ccccc2)c(OC)c1 | 7.5%
COC(=O)/C=C(\C)NC(=O)c1ccc(F)cc1 | 12.4%
C/C(=C\C(=S)Nc1ccccc1)Nc1ccccc1 | -1.1%
Cn1c(SCC(=O)Nc2cccc3ccccc23)nc(O)cc1=O | 26.1%
C=CCOc1c(Br)cc(CNc2ccc(NC(=O)C(C)C)c(OC)c2)cc1OC | 41.7%
O=C(CNc1cccc2ccccc12)N/N=C/c1ccc([N+](=O)[O-])o1 | 60.4% (active)
Cc1ccc2[nH]c(=O)c(-c3nc4ccccn4c3NCc3ccco3)cc2c1 | -4.9%
O=C(Oc1c(CN2CCOCC2)cc(Cl)c2cccnc12)c1cccs1 | 56.4% (active)
CCOC(=O)c1c(C)oc2cc(Br)c(OC(=O)N3CCOCC3)cc12 | 11.1%
O=C(CCc1ccc(S(=O)(=O)N2CCOCC2)cc1)N/N=C/c1ccc(F)cc1F | 10.5%
CCC(=C(c1ccc(OC)cc1)c1ccc(OC)cc1)c1cn(CC(O)CN2CCN(C)CC2)c2ccccc12 (stereo unspecified) | -5.7%
CC(=O)Nc1cc(OC(C)=O)c2nonc2c1OC(C)=O | 78.3% (active)
CC(C)CNC(=S)N(Cc1ccco1)Cc1cc2cc3c(cc2[nH]c1=O)OCCO3 | 12.4%
CCc1ccc2c(c1)C(c1cccs1)=NNC(c1cccnc1)=N2 | 3.3%
Cc1cccc(N2CCN(C(=S)Nc3ccc4nc(N5CCN(C)CC5)cc(C)c4c3)CC2)c1C | 16.2%
CCC(NC(=O)CCc1ccccc1)c1ccccc1 (stereo unspecified) | 0.5%
CCCCCC(=O)N/N=C/c1ccccc1[N+](=O)[O-] | -6.7%
CN(Cc1ccccc1)C(=O)CC(c1ccccc1)c1cc(Cl)ccc1O (stereo unspecified) | 4.5%
CCC(=O)NC(c1cccs1)c1cc([N+](=O)[O-])c2cccnc2c1O (stereo unspecified) | 43.9%
